High-throughput results as filed in PubChem.
IL1B secr inh: inflammasome signaling inhibition, IL-1 beta readout; THP-1 LPS/ATP IL-1B secretion, AlphaLISA, 16 h; hits give low values; 360,000 compounds, 4.7% hits; activity change, % at 57.5 µM; in the data active = activity change below about -50%; inconclusive = mostly about -30% to -49%
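Secreted IL-1B measured by AlphaLISA bead assay after 16 h compound exposure of THP-1 cells; compounds (final up to 57.5 uM) added 1 h before LPS (250 ng/mL) and ATP (1.25 mM) stimulation; lower signal means less secretion.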
DT40 TDP1 CPT: growth inhibition of DT40 Tdp1-/-;hTDP1 cells with camptothecin (screen for TDP1 inhibitors) | chicken DT40 Tdp1-/-;hTDP1 cells + 20 nM CPT, ATP luminescence, 48 h | Potency, µM (highest dose often 46.2 µM), inactives show at the highest dose activity change, negative = growth inhibition, actives largely listed as inhibitors | 420,000 compounds, 12% hits | AID 686979; note: potency is the fitted concentration of half-maximal effect; nearly all actives have a fitted effect of over 55% in size
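Chicken DT40 Tdp1-/- cells complemented with human TDP1, 400 cells/well, exposed to compounds plus 20 nM camptothecin for at least 48 h at 37 C; viability read as ATP content by CellTiter-Glo luminescence.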
HT1080 IDH1KD tx: HT-1080 IDH1 knockdown cell toxicity (counter line). Potency, µM (top dose mostly 46.1 µM), inactives show at the highest dose activity, negative = toxicity, most hits filed as cytotoxic. AID 686971. 360,000 compounds, 2% hits. HT-1080 IDH1 knockdown viability, ATP luminescence, 48 h;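 note: potency is the fitted concentration of half-maximal effect; 0% = DMSO wells and -100% = cell-free medium wells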
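HT-1080-IDH1KD cells (IDH1 knocked down), 750/well in RPMI with 5% FBS, treated with compound 48 h at 37 degrees C. Viability by CellTiter-Glo luminescence, normalised to DMSO and no-cell wells; concentration-response curves classed.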
DT40 TDP1 no CPT: qHTS for Inhibitors of human tyrosyl-DNA phosphodiesterase 1 (TDP1): qHTS in cells in absence of CPT; Potency, µM (series often up to 46.2 µM), inactives show top-dose activity change, negative = growth inhibition, hits mostly inhibitors; DT40 Tdp1-/- hTDP1 cells, no CPT, ATP luminescence, 48 h; 420,000 compounds, 15% hits; note: potency is the fitted concentration of half-maximal effect; nearly all actives have a fitted effect of over 55% in size
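Seeded 400 DT40-hTDP1 cells/well (vehicle DMSO, no 20 nM CPT); pinned compounds; ≥48 hr at 37 °C; CellTiter-Glo luminescence as viability measure.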
HT1080-NT tox: kills 2HG-producing HT-1080-NT fibrosarcoma cells; HT-1080-NT fibrosarcoma viability, CellTiter-Glo ATP luminescence, 48 h; Potency, µM (highest dose often 46.1 µM), without a hit: at the top dose activity, negative = less viability, most hits filed as cytotoxic; 360,000 compounds, 1.6% hits; AID 686970;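 note: NT is the 2HG producing partner of a matched IDH1 knockdown line; potency is the fitted concentration of half-maximal effect; 0% = DMSO-treated cells and -100% = media-only wells without cells; nearly all actives have a fitted effect of over 55% in size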
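750 cells/well, RPMI + 5% FBS; 2 h settle, compound pin-transfer, 48 h at 37 degrees C. CellTiter-Glo 10 min RT, luminescence. Normalized to DMSO and media-only wells.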
* marks the source's active call; other numbers are inactive results; ! = not active in a repeat; [ ] = dose if it differs, or a comment. Shown are actives, neighbours in structure and some others; about 19% of the full set was active somewhere. Unless noted, calls come from the whole dose curve; as a rule, active = well fitted curve in the direction sought with a large enough effect; inconclusive = small, poorly fitted or top-dose-only effect, or another doubt; inactive = no such curve, though single readings can be large; an effect the other way counts as inactive or inconclusive. Unless noted, % is set by controls: 0 for no effect and ±100 for the full control effect.

How did COC(=O)[C@H](Cc1c[nH]c2ccccc12)NCc1cccc(B(O)O)c1 do in these assays?
IL1B secr inh: -66*; DT40 TDP1 CPT: 24%; HT1080 IDH1KD tx: 3%; DT40 TDP1 no CPT: -2%; HT1080-NT tox: -2%

What do the screens show for `C/C(=N\NC(=O)c1cccc(F)c1)c1ccc(Br)s1`?
IL1B secr inh: -2; DT40 TDP1 CPT: 5.6µM*; HT1080 IDH1KD tx: 5.6µM*; DT40 TDP1 no CPT: 7.1µM*; HT1080-NT tox: 11µM*

How did CC(C)c1nnc(NC(=O)C2CCN(C(=O)C(C)(C)C)CC2)s1 do in these assays?
DT40 TDP1 CPT: 6%; DT40 TDP1 no CPT: 1%

Results for CCCCN1CC(=O)N2[C@H]3c4cc(C)ccc4OC[C@@H]3[C@H](C(=O)OCC)[C@]2(C)C1=O ?
IL1B secr inh: 8; DT40 TDP1 CPT: -30%; HT1080 IDH1KD tx: 1%; DT40 TDP1 no CPT: -5%; HT1080-NT tox: -3%

How did CCc1c(O)nc(SCC(=O)Nc2nc3ccccc3s2)n(C2CCCCC2)c1=O do in these assays?
IL1B secr inh: 41; DT40 TDP1 CPT: -21%; HT1080 IDH1KD tx: inconclusive; DT40 TDP1 no CPT: inconclusive; HT1080-NT tox: -6%

How did C[C@@H]1CN([C@@H](C)CO)C(=O)CCCn2nncc2CO[C@H]1CN(C)C(=O)OCc1ccccc1 do in these assays?
IL1B secr inh: 30; DT40 TDP1 CPT: 1%; HT1080 IDH1KD tx: 7%; DT40 TDP1 no CPT: -12%; HT1080-NT tox: 11%

How did O=C(CSc1nc2ccccc2c(=O)n1-c1ccc(F)cc1)NC1CCS(=O)(=O)C1 (configuration not stated) do in these assays?
IL1B secr inh: -12; DT40 TDP1 CPT: -5%; HT1080 IDH1KD tx: -3%; DT40 TDP1 no CPT: -6%; HT1080-NT tox: -3%

How did O=S(=O)(Nc1nc2n(n1)C(c1ccc(F)cc1)C=C(c1ccc(Cl)cc1)N2)c1ccccc1 (configuration not stated) do in these assays?
DT40 TDP1 CPT: -25%; DT40 TDP1 no CPT: -18%

What do the screens show for `Cc1ccc(NC(=S)NC(=O)C2CCCC2)cc1C`?
IL1B secr inh: 6; DT40 TDP1 CPT: inconclusive; HT1080 IDH1KD tx: -1%; DT40 TDP1 no CPT: inconclusive; HT1080-NT tox: 4%

Results for CCc1nnc2c(NCc3ccccc3)nc3ccccc3n12 ?
DT40 TDP1 CPT: 5%; DT40 TDP1 no CPT: -18%

How did COc1ccc(C2CC(c3ccc(Br)cc3)=NN2C(=O)CN2CCCC2)cc1 (configuration not stated) do in these assays?
IL1B secr inh: -62*; DT40 TDP1 CPT: inconclusive; HT1080 IDH1KD tx: inconclusive; DT40 TDP1 no CPT: 12µM*; HT1080-NT tox: inconclusive

How did CC1CCN(S(=O)(=O)c2ccc3c(c2)N(CC(=O)NCCCN2CCCC(C)C2)C(=O)CS3)CC1 (configuration not stated) do in these assays?
IL1B secr inh: -21; DT40 TDP1 CPT: 15µM*!; HT1080 IDH1KD tx: -14%; DT40 TDP1 no CPT: 15µM*!; HT1080-NT tox: -15%

How did O=C(c1ccc(-c2ccccc2)c(F)c1)C1CCCN(CCCn2cccn2)C1 (configuration not stated) do in these assays?
IL1B secr inh: inconclusive; DT40 TDP1 CPT: 16µM*; HT1080 IDH1KD tx: -11%; DT40 TDP1 no CPT: inconclusive; HT1080-NT tox: -7%

How did Cc1sc2ncn(CC(=O)NCCCC(=O)N3CCN(Cc4ccc5c(c4)OCO5)CC3)c(=O)c2c1C do in these assays?
IL1B secr inh: -6; DT40 TDP1 CPT: -15%; HT1080 IDH1KD tx: -16%; DT40 TDP1 no CPT: -16%; HT1080-NT tox: 4%

How did CCOc1ccccc1CNC(=O)CSc1n[nH]c(-c2ccccc2Cl)n1 do in these assays?
DT40 TDP1 CPT: 13µM*; DT40 TDP1 no CPT: 23µM*

What do the screens show for `CC(=O)Oc1cc2c(c(C)c1OC(C)=O)CC=C1[C@]3(C)CC[C@]4(C)CC[C@@](C)(C(=O)O)CC4[C@]3(C)CC[C@]12C` (some centres not stated)?
DT40 TDP1 CPT: 3.7µM*; DT40 TDP1 no CPT: 4.6µM*

Results for O=C(COC(=O)c1cccnc1SCC(=O)NCc1ccccc1)NCc1ccccc1 ?
IL1B secr inh: 7; DT40 TDP1 CPT: 23µM*; HT1080 IDH1KD tx: inconclusive; DT40 TDP1 no CPT: inconclusive; HT1080-NT tox: -12%

What do the screens show for `CCOC(=O)/C=c1\s/c(=C\c2ccccc2C)c(=O)n1CC(=O)NCc1ccc2c(c1)OCO2`?
IL1B secr inh: 16; DT40 TDP1 CPT: inconclusive; HT1080 IDH1KD tx: inconclusive; DT40 TDP1 no CPT: inconclusive; HT1080-NT tox: inconclusive

How did COc1ccc(Br)cc1CN(C)CC(=O)Nc1cccc(S(=O)(=O)N2CCCC2)c1 do in these assays?
IL1B secr inh: -52*; DT40 TDP1 CPT: 15µM*; HT1080 IDH1KD tx: -28%; DT40 TDP1 no CPT: 10µM*; HT1080-NT tox: -25%

How did ClCCn1cnc2c(SCc3ccccc3Cl)ncnc21 do in these assays?
IL1B secr inh: -67*; DT40 TDP1 CPT: inconclusive; HT1080 IDH1KD tx: inconclusive; DT40 TDP1 no CPT: 0.82µM*; HT1080-NT tox: -21%

What do the screens show for `COc1ccccc1C(=O)Nc1nc2ccc(S(=O)(=O)N3CCCC3)cc2s1`?
DT40 TDP1 CPT: -2%; DT40 TDP1 no CPT: -25%

Results for NC(=O)c1cc(S(=O)(=O)N2CCCC2)ccc1OCCOc1ccccc1 ?
IL1B secr inh: -51*; DT40 TDP1 CPT: -5%; HT1080 IDH1KD tx: 5%; DT40 TDP1 no CPT: -22%; HT1080-NT tox: 4%

Results for COc1ccc(N2CCN(C(CNC(=O)OCc3ccccc3)c3ccco3)CC2)cc1 (configuration not stated) ?
IL1B secr inh: -76*; DT40 TDP1 CPT: inconclusive; HT1080 IDH1KD tx: -15%; DT40 TDP1 no CPT: inconclusive; HT1080-NT tox: -6%

What do the screens show for `Cc1cnc(-n2ncc(C(=O)NCC(C)(C)N3CCOCC3)c2C)nc1-c1cccs1`?
DT40 TDP1 CPT: 1%[9.04 µM]; DT40 TDP1 no CPT: -7%

Results for CCOc1ccc(Br)cc1S(=O)(=O)NC1=NCCCCC1 ?
IL1B secr inh: -1; DT40 TDP1 CPT: 20%; HT1080 IDH1KD tx: 25%; DT40 TDP1 no CPT: 9%; HT1080-NT tox: 10%

Results for Cc1nc(N/N=C/c2cccnc2)cc(N2CCOCC2)n1 ?
IL1B secr inh: -64*; DT40 TDP1 CPT: inconclusive; HT1080 IDH1KD tx: 0%; DT40 TDP1 no CPT: inconclusive; HT1080-NT tox: -5%

Results for CCC(=O)NC(NC(=S)Nc1ccc(S(N)(=O)=O)cc1)C(Cl)(Cl)Cl (configuration not stated) ?
IL1B secr inh: 0; DT40 TDP1 CPT: -5%; HT1080 IDH1KD tx: -4%; DT40 TDP1 no CPT: -1%; HT1080-NT tox: -8%

What do the screens show for `CCOc1ccc(N2C(=O)c3[nH]nc(-c4ccc(OC)cc4)c3C2c2cccs2)cc1` (configuration not stated)?
DT40 TDP1 CPT: 23µM*; DT40 TDP1 no CPT: 26µM*

What do the screens show for `O=C(Nc1nc(-c2cccnc2)cs1)c1cccc([N+](=O)[O-])c1`?
IL1B secr inh: -8; DT40 TDP1 CPT: -17%; HT1080 IDH1KD tx: 1%; DT40 TDP1 no CPT: 23µM*; HT1080-NT tox: 8%

How did Cc1nnc(N/N=C/c2cc(C)n(-c3ccc(F)cc3)c2C)n1N do in these assays?
IL1B secr inh: 40; DT40 TDP1 CPT: 13µM*; HT1080 IDH1KD tx: inconclusive; DT40 TDP1 no CPT: 16µM*; HT1080-NT tox: 23µM*
